Laboratory results taken from PubChem BioAssay AID1159580 (chemical genetic matrix, 2015).
The whole screen tested about 5,500 compounds, of which about 2,000 (36%) were called active. About 18% were inconclusive and are not listed. Cut-off read from the data, not from the text of the source: active = normalized growth mostly below about 0.91 (no sharp cut-off); inconclusive = no clear call, values can overlap the other calls; inactive = mostly above about 0.92. This is one part of the list.

Test: chemical genetic growth profiling, strain panel (AID 1159580);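 note: tested at 20 µM; growth read once vehicle control cultures reached saturation at 30 °C; 1 = growth at the plate median or of vehicle wells; lower values mean less growth of the strain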
Details: S. cerevisiae deletion strains, growth OD
[1] = locus YAR019C, strain CDC15, active compounds read low
[2] = locus YBL105C, strain PKC1, active compounds read low
[3] = locus YBR135W, strain CKS1, active compounds read low
[4] = locus YBR136W, strain MEC1, active compounds read low
[5] = locus YBR160W, strain CDC28, active compounds read low
[6] = locus YDL017W, strain CDC7, active compounds read low
[7] = locus YDL028C, strain MPS1, active compounds read low
[8] = locus YDL101C, strain DUN1, active compounds read low
[9] = locus YDL108W, strain KIN28, active compounds read low
[10] = locus YDL132W, strain cdc53, active compounds read low
[11] = locus YDL214C, strain PRR2, active compounds read low
[12] = locus YDR052C, strain DBF4, active compounds read low
[13] = locus YDR054C, strain cdc34, active compounds read low
[14] = locus YDR226W, strain ADK1, active compounds read low
[15] = locus YDR477W, strain SNF1, active compounds read low
[16] = locus YER123W, strain YCK3, active compounds read low
[17] = locus YER133W, strain GLC7, active compounds read low
[18] = locus YFL009W, strain cdc4, active compounds read low
[19] = locus YFL029C, strain CAK1, active compounds read low
[20] = locus YFR003C, strain YPI1, active compounds read low
[21] = locus YFR019W, strain FAB1, active compounds read low
[22] = locus YFR028C, strain CDC14, active compounds read low
[23] = locus YGR040W, strain KSS1, active compounds read low
[24] = locus YGR052W, strain FMP48, active compounds read low
[25] = locus YGR092W, strain DBF2, active compounds read low
[26] = locus YHR030C, strain SLT2, active compounds read low
[27] = locus YHR079C, strain IRE1, active compounds read low
[28] = locus YHR082C, strain KSP1, active compounds read low
[29] = locus YHR205W, strain SCH9, active compounds read low
[30] = locus YIL147C, strain SLN1, active compounds read low
[31] = locus YJL095W, strain BCK1, active compounds read low
[32] = locus YJL128C, strain PBS2, active compounds read low
[33] = locus YJL157C, strain FAR1, active compounds read low
[34] = locus YJR016C, strain ILV3, active compounds read low
[35] = locus YJR066W, strain TOR1 (second series), active compounds read low
[36] = locus YJR066W, strain TOR1, active compounds read low
[37] = locus YKL048C, strain ELM1, active compounds read low
[38] = locus YKL101W, strain HSL1, active compounds read low
[39] = locus YKL193C, strain SDS22, active compounds read low
[40] = locus YKL203C, strain TOR2, active compounds read low
[41] = locus YLR113W, strain HOG1, active compounds read low
[42] = locus YLR133W, strain CKI1, active compounds read low
[43] = locus YLR403W, strain SFP1, active compounds read low
[44] = locus YML070W, strain DAK1, active compounds read low
[45] = locus YMR001C, strain CDC5, active compounds read low
[46] = locus YMR205C, strain PFK2 (second series), active compounds read low
[47] = locus YMR277W, strain FCP1, active compounds read low
[48] = locus YNL006W, strain LST8, active compounds read low
[49] = locus YNL020C, strain ARK1, active compounds read low
[50] = locus YNL161W, strain CBK1, active compounds read low
[51] = locus YNL183C, strain NPR1, active compounds read low
[52] = locus YNL207W, strain RIO2, active compounds read low
[53] = locus YNL222W, strain SSU72, active compounds read low
[54] = locus YNL307C, strain MCK1 (second series), active compounds read low
[55] = locus YOL078W, strain AVO1, active compounds read low
[56] = locus YOL136C, strain PFK27, active compounds read low
[57] = locus YOR061W, strain CKA2, active compounds read low
[58] = locus YOR119C, strain RIO1, active compounds read low
[59] = locus YOR231W, strain MKK1, active compounds read low
[60] = locus YOR329C, strain SCD5, active compounds read low
[61] = locus YPL031C, strain PHO85, active compounds read low
[62] = locus YPL153C, strain RAD53, active compounds read low
[63] = locus YPL204W, strain HRR25, active compounds read low
[64] = locus YPL209C, strain IPL1, active compounds read low
[65] = locus YPL256C, strain CLN2, active compounds read low
[66] = locus YPR025C, strain CCL1, active compounds read low
[67] = locus YPR106W, strain ISR1, active compounds read low
[68] = locus YPR111W, strain DBF20, active compounds read low
[69] = strain NNK1, active compounds read low
[70] = strain TSCII, active compounds read low
[71] = locus YAL040C, strain CLN3, active compounds read low
[72] = locus YCL061C, strain MRC1 (second series), active compounds read low
[73] = locus YDR363W, strain ESC2, active compounds read low
[74] = locus YER002W, strain NOP16, active compounds read low
[75] = locus YGR078C, strain PAC10, active compounds read low
[76] = locus YJR075W, strain HOC1, active compounds read low
[77] = locus YMR263W, strain SAP30, active compounds read low
[78] = locus YMR307W, strain GAS1, active compounds read low
[79] = locus YNL128W, strain TEP1, active compounds read low
[80] = locus YNL175C, strain NOP13, active compounds read low
[81] = locus YNL197C, strain WHI3, active compounds read low
[82] = locus YNL224C, strain SQS1, active compounds read low
[83] = locus YNL322C, strain KRE1, active compounds read low
[84] = locus YOR083W, strain WHI5 (second series), active compounds read low
[85] = locus YPL055C, strain LGE1, active compounds read low
[86] = locus YPL241C, strain CIN2, active compounds read low
[87] = locus YAL013W, strain DEP1, active compounds read low
[88] = locus YDR150W, strain NUM1, active compounds read low
[89] = locus YNL153C, strain GIM3, active compounds read low

Measured: normalized growth

Cc1oc(C(C)(C)C)cc1-c1cc(N)n(-c2ccc(I)cc2)n1
active: [26] 0.717 | [41] 0.815 | [47] 1.13 [resistant]
inactive: [1] 1 | [2] 1.01 | [3] 1.02 | [4] 0.992 | [5] 1.01 | [6] 1.01 | [7] 0.976 | [8] 0.987 | [9] 1.02 | [10] 1.01 | [11] 1.15 | [12] 1 | [13] 1.01 | [14] 0.987 | [15] 0.956 | [16] 0.946 | [17] 0.992 | [18] 0.992 | [19] 0.995 | [20] 1 | [21] 0.967 | [22] 1 | [23] 0.985 | [24] 0.985 | [25] 0.882 | [27] 0.894 | [28] 0.957 | [29] 0.885 | [30] 0.997 | [31] 0.851 | [32] 0.961 | [33] 0.979 | [34] 1.01 | [35] 0.936 | [36] 0.903 | [37] 0.98 | [38] 0.948 | [39] 1.02 | [40] 1.05 | [42] 0.943 | [43] 0.965 | [44] 0.971 | [45] 1 | [46] 0.94 | [48] 1.01 | [49] 0.968 | [50] 1.02 | [51] 0.988 | [52] 1.02 | [53] 1.03 | [54] 0.935 | [55] 1.03 | [56] 0.959 | [57] 0.944 | [58] 0.972 | [59] 0.927 | [60] 1.01 | [61] 0.983 | [62] 0.987 | [63] 0.964 | [64] 1.01 | [65] 0.892 | [66] 1.01 | [67] 0.992 | [68] 0.989 | [69] 1 | [70] 1.01

C[C@@H](N)Cc1cnc[nH]1
inactive: [71] 0.96 | [72] 1.01 | [73] 1.02 | [74] 1.01 | [75] 1.02 | [76] 1.02 | [77] 1.01 | [78] 1.02 | [79] 1.01 | [80] 1.01 | [81] 1.02 | [82] 1.02 | [83] 1.02 | [84] 1.04 | [85] 1.03 | [86] 1.01

C/C(O)=C(\C#N)C(=O)Nc1cc(Br)ccc1Br
inactive: [87] 0.98 | [71] 1.01 | [72] 0.99 | [88] 0.989 | [73] 1.05 | [74] 1 | [75] 0.97 | locus YGR229C, strain SMI1, active compounds read low 1.01 | [76] 1.02 | [77] 0.969 | [89] 0.999 | [80] 0.959 | [81] 0.961 | [82] 0.967 | [83] 0.983 | [84] 0.972 | [86] 0.98

O=C(Nc1ccc(Br)cc1Cl)C(Cl)(Cl)Cl
inactive: [87] 0.975 | locus YBR229C, strain ROT2, active compounds read low 0.964 | [8] 0.996 | [88] 0.97 | locus YEL061C, strain CIN8, active compounds read low 0.945 | [75] 0.943 | locus YHR087W, strain rtc3, active compounds read low 0.935 | locus YJR043C, strain POL32, active compounds read low 0.957 | locus YKL190W, strain CNB1, active compounds read low 0.941 | locus YLR058C, strain SHM2 (second series), active compounds read low 0.94 | locus YLR085C, strain ARP6, active compounds read low 0.782 | locus YML094W, strain GIM5, active compounds read low 1.04 | locus YMR219W, strain ESC1, active compounds read low 0.955 | [77] 0.963 | [89] 0.962 | locus YNL298W, strain CLA4 (second series), active compounds read low 0.855 | [83] 0.95 | locus YNR030W, strain Alg12, active compounds read low 0.935 | [85] 0.956 | [86] 1.02
active: [26] 0.635 | [76] 0.888 | locus YLR039C, strain RIC1, active compounds read low 0.609 | locus YLR262C, strain YPT6, active compounds read low 0.635 | [78] 0.56 | locus YOL006C, strain TOP1, active compounds read low 0.681 | locus YPR135W, strain CTF4, active compounds read low 0.64

O=C(Nc1ccccc1Sc1ccc([N+](=O)[O-])cc1[N+](=O)[O-])C(Cl)(Cl)Cl
inactive: [1] 0.972 | [2] 0.972 | [3] 0.973 | [4] 0.97 | [5] 0.983 | [6] 0.975 | [7] 0.973 | [8] 0.976 | [9] 0.958 | [10] 0.983 | [11] 0.987 | [12] 0.974 | [13] 0.971 | [14] 0.965 | [15] 0.977 | [16] 0.986 | [17] 0.969 | [18] 0.96 | [19] 0.973 | [20] 0.965 | [21] 0.984 | [22] 0.966 | [23] 0.975 | [24] 1.02 | [25] 0.985 | [26] 1.02 | [27] 0.967 | [28] 1.06 | [29] 0.795 | [30] 0.972 | [31] 1.01 | [32] 0.92 | [33] 0.97 | [34] 0.971 | [35] 0.967 | [36] 1.1 | [37] 0.976 | locus YKL067W, strain YNK1, active compounds read low 0.982 | [38] 1 | [39] 0.965 | [40] 1.02 | [41] 1.04 | [42] 0.977 | [43] 0.873 | [44] 0.998 | [45] 0.975 | [46] 0.973 | [47] 0.955 | [48] 0.991 | [49] 0.994 | [50] 0.968 | [51] 1.1 | [52] 0.967 | [53] 0.976 | [54] 1 | [55] 0.978 | [56] 0.982 | [57] 0.98 | [58] 1.05 | [59] 1.08 | [60] 0.986 | [61] 0.959 | [62] 0.975 | [63] 0.966 | [64] 0.971 | [65] 0.996 | [66] 0.991 | [67] 0.952 | [68] 0.964 | [69] 0.972 | [70] 0.981

Oc1ccc2c3c1O[C@H]1[C@@H](O)CC[C@@]4(O)C(C2)N(CC2CCC2)CCC314 (stereo partly specified)
inactive: [71] 1.01 | [72] 0.998 | [88] 1.01 | [73] 1.01 | [74] 1 | [77] 1 | [78] 0.998 | [79] 0.995 | [89] 1.01 | [80] 1.01 | [81] 1.03 | [82] 1.02 | [83] 1.01 | [84] 0.984 | [86] 1
